The source of these data is PubChem BioAssay AID430 (Sanford-Burnham Center for Chemical Genomics, 2006).

Molecules are shown by their SMILES. Values joined by “and” are separate entries in the source; they are usually repeats but may differ in a detail not shown here. Identical values can stand only once. About 1,100 (1.7%) of roughly 63,000 compounds were called active. Rule as the data show it: active = cytotoxicity above about 50%; inactive = the rest. The entries come from a sample that favours actives as a whole. Results with a measured potency or affinity are listed apart. Some compounds were tested as several samples or in several runs, with calls that do not always agree.

This test can be described thus: cytotoxicity in HPDE-C7 cells, cell-based, fluorescence, HTS (AID 430).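 Also: cells exposed to compound for 48 hours before viability readout; 0% = vehicle and 100% = reference cytotoxic drug.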 To be noted: HPDE-C7 pancreatic duct cells viability, at 10 µM, stronger effect = higher value.
Regarding `COc1ccc(S(=O)(=O)Cc2ccc(C(=O)N3CCN(c4cccc(C)c4C)CC3)o2)cc1`, the cytotoxicity was 57% (active).

Take `Cn1c(=Nc2ccc(N3CCOCC3)cc2)ccc2ccccc21`: the cytotoxicity was 0.9% (inactive).

For `CC1(C)Cc2c(C#N)c(SCc3ccccc3)nc(N3CCOCC3)c2CO1`, the cytotoxicity was 18.9% (inactive).

Consider `COc1ccccc1S(=O)(=O)Cc1ccc(C(=O)NCCN(C)C)o1`, for which the cytotoxicity is 8% (inactive).

For `C=CCn1c(SCC(=O)NCCOC)nc2scc(-c3ccco3)c2c1=O`, the cytotoxicity is -6.7% (inactive).

Take `CC(C)c1cc(C(=O)Nc2cccc(Cl)c2)no1`: the cytotoxicity is 1.6% (inactive).

With `Cc1ccc(C(=O)C2=C(O)C(=O)N(c3ncccn3)C2c2ccc(Cl)cc2)o1` (configuration not stated), the cytotoxicity is 68.3% (active).

Turning to `Cc1csc(NC(=O)C(Cc2ccccc2)n2cccc2)n1` (configuration not stated), the cytotoxicity is 14.2% (inactive).

For the compound `O=C(c1ccco1)N1CCN(S(=O)(=O)c2cccs2)CC1`, the cytotoxicity was -11.8% (inactive).

With `c1ccc2c(c1)oc1c(NCCN3CCOCC3)ncnc12`, the cytotoxicity is 6.2% (inactive).

In the case of `O=C(O)c1c(-c2ccccc2)c2oc3ccccc3c2[nH]c1=O`, the cytotoxicity was 89.7% (active).

As for `Cc1c(C(=O)NCCC2=CCCCC2)oc2ccc(S(=O)(=O)N3CCC4(CC3)OCCO4)cc12`, the cytotoxicity is 35.3% (inactive).

On to `CCCOc1c(OC)cccc1C1CC(=O)Nc2cc3c(cc21)OCO3` (configuration not stated), for which the cytotoxicity was 12.7% (inactive).

Regarding `COc1ccc(-c2cc(-c3cccs3)c(C#N)c(SCC(=O)NCc3ccco3)n2)cc1`, the cytotoxicity is 52% (active).

Regarding `CCSc1ncnc2c(C#N)c3n(c12)CCCCC3`, the cytotoxicity was -13.6% (inactive).

In the case of `CCCN(C#N)c1nc(NCC)nc(NC(C)C)n1`, the cytotoxicity is -11.1% (inactive).

Regarding `COc1ccc(OC)c(NC(=O)CSC2=C(C#N)C(c3ccco3)C3=C(CCCC3=O)N2)c1` (configuration not stated), the cytotoxicity is -1.5% (inactive).

On to `COc1ccc(OC)c(N/C(=N\c2nc(C)cc(C)n2)NC(=O)c2ccco2)c1`, for which the cytotoxicity is -5.6% (inactive).

Regarding `CC1CCN(c2nc3ccccc3nc2C(C#N)S(=O)(=O)c2ccccc2)CC1` (configuration not stated), the cytotoxicity is 12.4% (inactive).

Turning to `CCc1nnc(NC(=O)CSc2nccn2-c2cc(C)cc(C)c2)s1`, the cytotoxicity was 7.6% (inactive).

On to `COc1ccc(OCc2nc(N)nc(Nc3cccc(C)c3C)n2)cc1`, for which the cytotoxicity is -10.3% (inactive).

For `CCC(C(=O)NC1CCCC1)N(C(=O)Cn1nnc(-c2ccc(OC)c(OC)c2)n1)C1CCCCC1` (configuration not stated), the cytotoxicity was -12.1% (inactive).

`CCCOc1c(OC)cccc1C1CC(=O)Nc2cc3c(cc21)OCCO3` (configuration not stated): the cytotoxicity was 70.1% (active).

On to `CC(=O)NC(C)C12CC3CC(CC(C(=O)O)(C3)C1)C2` (configuration not stated), for which the cytotoxicity was -6.6% (inactive).

On to `COc1ccc(C)cc1NC(=O)C1CCCN(S(=O)(=O)c2cnc[nH]2)C1` (configuration not stated), for which the cytotoxicity was 11.5% (inactive).

As to `Cc1ccc(S(=O)(=O)Nc2cccc(-c3cn4ccsc4n3)c2)cc1`, the cytotoxicity is 52.4% (active).

As to `c1csc(-c2ccc3ccccc3n2)c1`, the cytotoxicity is 9.1% (inactive).

On to `Cc1ccc(S(=O)(=O)NCC(C)NS(=O)(=O)c2ccc(C)cc2)cc1` (configuration not stated), for which the cytotoxicity was -44.3% (inactive).

Consider `Cc1cccc2cc(COC(=O)c3cccnc3)c(=O)[nH]c12`, for which the cytotoxicity was 8.9% (inactive).

Consider `CCCCCCSC1=C(C#N)C(c2ccc(C)o2)CC(=O)N1` (configuration not stated), for which the cytotoxicity is -8% (inactive).

Take `Cc1cccc(Nc2nc(-c3ccccn3)cs2)n1`: the cytotoxicity is 0.3% (inactive).

With `CCCOC(=O)CSC1=C(C#N)C(c2ccc3c(c2)OCO3)CC(=O)N1` (configuration not stated), the cytotoxicity is 65.3% (active).

Turning to `CCOC(=O)N1CCN(Cc2cc(=O)oc3ccc4ccccc4c23)CC1`, the cytotoxicity was 14.3% (inactive).

Turning to `Cc1ccc(Nc2cc(C)nn2-c2nc(C)cc(=O)[nH]2)cc1`, the cytotoxicity was 102% (active).

For the compound `Cn1cccc1CNC(=O)Nc1ccc(Cl)cc1`, the cytotoxicity was -23.2% (inactive).

As for `Cc1ccc(C(=O)CSC2=C(C#N)C(c3ccco3)CC(=O)N2)c(C)c1` (configuration not stated), the cytotoxicity was -3% (inactive).

With `CCOC(=O)C1=C(c2ccccc2)NC(SCC(=O)Nc2ccccc2C)=C(C#N)C1c1ccco1` (configuration not stated), the cytotoxicity was 32.9% (inactive).

For `Cc1ccc(CN2CCN(C(=O)C3CCCO3)CC2)cc1` (configuration not stated), the cytotoxicity is -27.2% (inactive).

Take `COc1ccc(C(=O)CCN2CCCCCC2)cc1`: the cytotoxicity was 19.8% (inactive).

In the case of `Cn1nc(-c2ccc(Cl)cc2)c2cc(C(=O)NCCCN3CCOCC3)sc21`, the cytotoxicity was 8.3% (inactive).

As to `Cc1ccc(S(=O)(=O)N2CCOCC2)cc1C(=O)O`, the cytotoxicity is -13.5% (inactive).

Regarding `COc1ccc(OC(=O)c2cc3ccccc3o2)cc1`, the cytotoxicity is -0.5% (inactive).

`COC(=O)c1ccc(C(=O)Nc2ccc(N)cc2N)cc1`: the cytotoxicity was -13.9% (inactive).

As for `COc1ccc(S(=O)(=O)N(CC(=O)O)c2ccc(C)cc2)cc1`, the cytotoxicity was -20.8% (inactive).

For the compound `CN1CCN(C(CNS(=O)(=O)c2ccc(Cl)cc2)c2cccnc2)CC1` (configuration not stated), the cytotoxicity was 2.1% (inactive).

In the case of `Cc1cc(=O)c2cc(Cl)ccc2[nH]1`, the cytotoxicity is -15% (inactive).

In the case of `CCc1ccc2c(c1)C(C)=CC(C)(C)N2`, the cytotoxicity is 3.5% (inactive).

For `Cn1nnnc1SCC(=O)NCCc1ccc(Cl)cc1`, the cytotoxicity is -8.2% (inactive).

Consider `CCOc1ccc2[nH]c(=O)c(CN(Cc3cccs3)C(CC)c3nnnn3C(C)(C)CC)cc2c1` (configuration not stated), for which the cytotoxicity was 59% (active).

`COc1ccccc1N1CCN(c2cc(N3CCCC3)nc(C)n2)CC1`: the cytotoxicity is 2.7% (inactive).

Take `CCOC(=O)CS(=O)(=O)c1ccc2ccccc2c1`: the cytotoxicity was -10.2% (inactive).

`COc1ccccc1-c1nc2n(n1)C(c1ccc(Cl)cc1)C(C(N)=O)=C(C)N2` (configuration not stated): the cytotoxicity is 5.8% (inactive).

For the compound `COc1ccccc1N1CC(O)=C(c2nc3ccccc3c(=O)[nH]2)C1=N`, the cytotoxicity is 26.8% (inactive).

As for `Cc1ccc(S(=O)(=O)NCC(=O)N2CCCCC2)cc1`, the cytotoxicity was -15.4% (inactive).

Regarding `CCn1c(NC2CCCCC2)nc2ccccc21`, the cytotoxicity is 7.5% (inactive).

As for `CC1Cc2ccccc2N1C(=O)CSc1nnc(NC(=O)Cc2cccs2)s1` (configuration not stated), the cytotoxicity is -10% (inactive).

Take `CCCCOc1ccc(C(=O)OC2CC(C)N(C)CC2C)cc1` (configuration not stated): the cytotoxicity is 61.9% (active).

In the case of `CCN1CCN(c2ncc3c(n2)CC(c2ccc(OC)c(OC)c2)CC3=O)CC1` (configuration not stated), the cytotoxicity was 7.7% (inactive).

For `O=C(CC(O)(c1ccccc1)C(F)(F)C(F)F)c1cccs1` (configuration not stated), the cytotoxicity was 2.3% (inactive).

Consider `Cn1nc(-c2ccc(Cl)cc2)c2cc(C(=O)NCCCN3CCCC3)sc21`, for which the cytotoxicity was 69.7% (active).

As for `CC1Cc2ccccc2N1C(=O)c1cc2c(=O)n3ccccc3nc2n1C` (configuration not stated), the cytotoxicity is 13.4% (inactive).

Take `Cn1c(=O)cc(SCC(=O)NCc2ccco2)c2ccccc21`: the cytotoxicity is -4.4% (inactive).

Turning to `Fc1cccc(Cl)c1CSc1nnnn1-c1ccc2c(c1)OCO2`, the cytotoxicity was 53.7% (active).

In the case of `COc1cccc(C2=NOC(C(=O)NC(C)C)C2)c1` (configuration not stated), the cytotoxicity is -3.9% (inactive).

In the case of `CC(=O)Nc1ccc(C(=O)CS(=O)(=O)c2ccc(C)cc2)cc1`, the cytotoxicity was -17.2% (inactive).

Turning to `Cc1ccc(C)c(S(=O)(=O)C(C#N)c2nc3ccccc3nc2N2CC(C)OC(C)C2)c1` (configuration not stated), the cytotoxicity was 48.7% (inactive).

As to `N#CC(C(=O)NCc1ccccc1)c1nc2ccccc2nc1N1CCCC1` (configuration not stated), the cytotoxicity is -2% (inactive).

As to `CCCn1c(CNc2ccccc2O)nc2ccccc21`, the cytotoxicity was 14.5% (inactive).

Regarding `C=CCn1c(SCCC(=O)O)nc2c1c(=O)n(C)c(=O)n2C`, the cytotoxicity is -15.6% (inactive).

With `N#CC1=C(N)NC(SCC(=O)Nc2ccccc2)=C(C#N)C12CCCC2`, the cytotoxicity is 1.6% (inactive).

Consider `O=C(Nc1ccc(N2CCOCC2)c(Cl)c1)c1ncn[nH]1`, for which the cytotoxicity was -2.8% (inactive).

In the case of `COc1ccc(CCN2C(=O)c3[nH]nc(-c4ccccc4O)c3C2c2ccccc2)cc1OC` (configuration not stated), the cytotoxicity is 54.9% (active).

In the case of `c1ccc(-c2nnc3sc(-c4csc5c4CCCC5)nn23)cc1`, the cytotoxicity was 75% (active).

Take `COc1cc2nc(SCC(=O)NCCc3ccccc3)n(Cc3ccco3)c(=O)c2cc1OC`: the cytotoxicity was -3.3% (inactive).

Take `O=C(NCc1ccc(F)cc1)c1ccc(CS(=O)(=O)Cc2ccccc2F)o1`: the cytotoxicity is -13.3% (inactive).

For `O=C(O)C1CCN(C(=O)c2ccccc2C(=O)N2CCC(C(=O)O)CC2)CC1`, the cytotoxicity was -9.9% (inactive).

For the compound `Cc1c(C(=O)OCC(C)C)[nH]c2c1C(=O)CC(c1ccco1)C2` (configuration not stated), the cytotoxicity is 63.7% (active).

Take `CC(=NC1CCCC1)c1c(C)[nH]n(-c2nc3ccccc3s2)c1=O`: the cytotoxicity is -9.3% (inactive).

Turning to `CCCn1c(Sc2nnnn2-c2ccccc2)n[nH]c1=O`, the cytotoxicity was -7.4% (inactive).

For `COc1ccc(S(=O)(=O)N(CC(=O)N2CCOCC2)c2cc(Cl)ccc2OC)cc1OC`, the cytotoxicity was -21.9% (inactive).

Consider `O=S(=O)(NCC1CCCO1)c1cccc2nsnc12` (configuration not stated), for which the cytotoxicity was -2.4% (inactive).

Consider `Clc1ccc(OCc2nc(-c3ccncc3)no2)c(Cl)c1`, for which the cytotoxicity was -6.9% (inactive).

In the case of `Nc1nc(Cl)nc2c1ncn2[C@H]1C[C@H](O)[C@@H](CO)O1`, the cytotoxicity was 7.4% (inactive) and 95.9% (active).

For the compound `Cc1ccc(NC(=O)CN(C)S(=O)(=O)c2cccc3cccnc23)cc1`, the cytotoxicity is 0.4% (inactive).

As for `Cc1cc(N2CCN(C(=O)c3ccco3)CC2)n2nc(C)c(-c3ccc(Cl)cc3)c2n1`, the cytotoxicity is 14.2% (inactive).

Consider `CCOC(=O)N1CCN(C(=O)CCc2c(C)nc3c(c(C)nn3-c3ccc(C)c(C)c3)c2C)CC1`, for which the cytotoxicity was -7.7% (inactive).

Take `O=C(Nc1c(F)cc(F)cc1Br)c1cc(-c2ccco2)on1`: the cytotoxicity is 58.5% (active).

With `CCC1Oc2ccccc2N(CC(=O)NCCC2=CCCCC2)C1=O` (configuration not stated), the cytotoxicity was 0.8% (inactive).

As for `CCOc1ccccc1C1C2C(=O)N(c3ccccc3)C(=O)C2ON1c1ccccc1` (configuration not stated), the cytotoxicity is -2.8% (inactive).

As for `CCc1cc(C(=O)COc2ccccc2F)c(O)cc1O`, the cytotoxicity is 5.5% (inactive).

As to `CC(=O)c1c(C)cc(C)c(CSc2nc(C)cc(=O)[nH]2)c1C`, the cytotoxicity was 51.3% (active).

For the compound `O=C(c1ccccc1F)N1CCN(S(=O)(=O)c2ccc(S(=O)(=O)N3CCCCC3)cc2)CC1`, the cytotoxicity was -2.6% (inactive).

For `O=C(COc1ccccc1)N(Cc1ccco1)C1CCS(=O)(=O)C1` (configuration not stated), the cytotoxicity was -19.1% (inactive).

On to `O=C(O)CCN1C(=O)C(=C2CCCCCC2)SC1=S`, for which the cytotoxicity is -8.4% (inactive).

Turning to `Cc1nn(C(C)(C)C)c(OC(=O)C2CCCC2)c1S(=O)(=O)c1ccccc1`, the cytotoxicity was -9.3% (inactive).

For the compound `c1ccc(Nc2ccccc2Nc2ccccn2)nc1`, the cytotoxicity is -35.9% (inactive).

For the compound `CCOc1cc(C(=O)NCCOC)ccc1OC`, the cytotoxicity was -6.6% (inactive).

Take `Cc1[nH]nc2c1C(Cc1ccccc1)C(C#N)=C(N)O2` (configuration not stated): the cytotoxicity is -12.3% (inactive).

Take `Cc1nnc2n1N=CC=C(c1ccccc1)S2`: the cytotoxicity was 57.5% (active).

On to `CCC(c1nnnn1Cc1cccs1)N1CCN(c2nc3ccccc3s2)CC1` (configuration not stated), for which the cytotoxicity was -1.9% (inactive).

On to `OCc1ccnc2c(O)cccc12`, for which the cytotoxicity was -13.3% (inactive).

With `CCN(CC)S(=O)(=O)c1ccc(Nc2cc(C)nc3ncnn23)cc1`, the cytotoxicity was -2.7% (inactive).
